The source of these data is PubChem BioAssay (Tox21).

Unmarked numbers belong to inactive results. Records with an inconclusive call do not appear. The source made the active and inactive calls. Unless noted, calls come from the whole dose curve; as a rule, active = well fitted curve in the direction sought with a large enough effect in the repeat runs; inconclusive = weak or mixed curves; inactive = no such curve, though single readings can be large; an effect the other way counts as inactive or inconclusive.

Experiment [1] concerns the target Thyrotropin receptor (Homo sapiens) (UniProt P16473). Description: qHTS assay to identify small molecule agonists of the thyroid stimulating hormone receptor (TSHR) signaling pathway (AID 1224843; calls by dose curve; note: nearly all actives have a fitted effect of over 45% in size). Put shortly:
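Agonist activity read as cAMP rise via d2/cryptate HTRF competition, 1 h room-temperature detection, in HEK293 cells expressing TSHR. Fifteen-point titrations, each run in triplicate, with a 30 min room-temperature incubation beforehand.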

Experiment [2] in a line: qHTS assay to identify small molecule agonists of the hypoxia (HIF-1) signaling pathway - cell viability counter screen (AID 1224844; calls by dose curve; note: nearly all actives have a fitted effect of over 50% in size). Put shortly:
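HRE-bla ME-180; 0.5% dFBS; cpd 17 h, 37C, 5% CO2; CellTiter-Glo lum., 30 min RT, post-FRET read, same wells.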
For orientation: Quantitative high-throughput screening tests each substance at several concentrations.

A short description of experiment [3]: qHTS assay to identify small molecule agonists of H2AX (AID 1224845; active = well fitted activation curve with a large enough effect in the signal ratio in the repeat runs, not every such curve was filed as active; the % refers to the signal ratio). Put shortly:
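Phospho-H2AX Ser139 measured by HTRF (ex 320 nm; em 665 and 620 nm) after 24 hr antibody incubation. Compounds, 15 concentrations, 0.76% DMSO, were applied to CHO-K1 cells for 3hr at 37C before lysis.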

The nature of experiment [4]: qHTS assay to identify small molecule agonists of H2AX - cell viability counter screen (AID 1224847; calls by dose curve; note: top concentration of the series differs between compounds; nearly all actives have a fitted effect of over 30% in size). The procedure, abridged:
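We seed wild-type CHO-K1 cells overnight, treat them for 3 hr at 37C with compounds in 15-concentration series, and quantify remaining viability by CellTiter-Glo luminescence.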

Experiment [5] in a line: qHTS assay to identify small molecule antagonists of the estrogen related receptor (ERR) signaling pathway from Tox21 library (AID 1224848). Note: nearly all actives have a fitted effect of over 50% in size. Put shortly:
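Luciferase luminescence (ONE-Glo, 30 min room temperature) was the read-out. Cells of the NTP-supplied ERR line, 2,000 per well, were given 6 h at 37 C before compound addition in DMSO and 18 h exposure at 37 C.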

The nature of experiment [6]: qHTS assay to identify small molecule agonists of the estrogen related receptor (ERR) signaling pathway from Tox21 library (AID 1224849; calls by dose curve; note: nearly all actives have a fitted effect of over 15% in size). The conditions noted are these: ERR reporter cell line, ONE-Glo luciferase, 18 h; at 92.4 µM (top of the series) unless noted. Put shortly:
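Tox21 compounds tested for ERR agonism in an NTP reporter cell line: 18 h treatment at 37 C, then ONE-Glo luminescence.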

Experiment [7] is described as follows: qHTS RealTime-Glo MT Cell Viability Assay in HepG2 cells - 24 hour (AID 1224867). Note: nearly all actives have a fitted effect of over 50% in size. Put shortly: (§1)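 Compound treatment began 5 h after plating HepG2 cells (600/well) with NanoLuc luciferase and prosubstrate. Plates stayed at 37 C for 40 h; luminescence was captured at six time points, 0 h through 40 h.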
Experiment [8] in a line: qHTS RealTime-Glo MT Cell Viability Assay in HEK293 cells - 32 hour (AID 1224868). Note: top concentration of the series differs between compounds; nearly all actives have a fitted effect of over 50% in size. The procedure, abridged: (§2)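 Quantitative high-throughput screen of the Tox21 10K library in HEK293: cells and RealTime-Glo reagents plated together, compound added at 5 h, luminescence monitored through 40 h at 37 C.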
The nature of experiment [9]: A CellTox Green Cytotoxicity Assay to monitor cytotoxicity in HEK293 cells - 0 hour (AID 1224869). Note: nearly all actives have a fitted effect of over 50% in size. The procedure, abridged: (§3)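 Tox21 screen in HEK293: membrane-impermeant cyanine dye fluoresces on binding dead-cell DNA; compound pinned 5 h post-seeding, plates held at 37 C, signal read repeatedly through 40 h.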
Experiment [10] is described as follows: qHTS RealTime-Glo MT Cell Viability Assay in HepG2 cells - 40 hour (AID 1224870). Note: nearly all actives have a fitted effect of over 50% in size. Note: potency is the fitted concentration of half-maximal effect. Put shortly: (§4)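 Real-time viability: cells seeded at 600 per well together with NanoLuc and cell-permeant prosubstrate, compounds added after 5 h incubation. Luminescence tracked at 0, 8, 16, 24, 32 and 40 h of exposure.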
Experiment [11] is described as follows: A CellTox Green Cytotoxicity Assay to monitor cytotoxicity in HEK293 cells - 40 hour (AID 1224871). Note: nearly all actives have a fitted effect of over 45% in size. Note: potency is the fitted concentration of half-maximal effect. The procedure, abridged: as §3
The nature of experiment [12]: qHTS RealTime-Glo MT Cell Viability Assay in HEK293 cells - 16 hour (AID 1224872). The procedure, abridged:
as §2

Experiment [13] is described as follows: qHTS RealTime-Glo MT Cell Viability Assay in HepG2 cells - 8 hour (AID 1224873). Note: nearly all actives have a fitted effect of over 55% in size. Put shortly: as §4
A short description of experiment [14]: qHTS RealTime-Glo MT Cell Viability Assay in HEK293 cells - 40 hour (AID 1224874). Note: nearly all actives have a fitted effect of over 50% in size. The conditions noted are these: RealTime-Glo luminescence; max response: active compounds read low. The procedure, abridged:
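HEK293 + NanoLuc + prosubstrate, 600 cells/well; 5 h, 37 C/5% CO2; compound 23 nL in DMSO by pintool; 37 C; luminescence read at 0, 8, 16, 24, 32 and 40 h time points.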

Experiment [15] in a line: A CellTox Green Cytotoxicity Assay to monitor cytotoxicity in HEK293 cells - 24 hour (AID 1224875). Note: nearly all actives have a fitted effect of over 45% in size. The procedure, abridged:
as §3

The nature of experiment [16]: A CellTox Green Cytotoxicity Assay to monitor cytotoxicity in HepG2 cells - 16 hour (AID 1224876). Note: nearly all actives have a fitted effect of over 45% in size. The procedure, abridged: (§5)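 Measurements at 0, 8, 16, 24, 32 and 40 h of treatment captured CellTox Green fluorescence in HepG2 cells that had been co-plated with reagent and preincubated 5 h at 37 C/5% CO2.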
A short description of experiment [17]: qHTS RealTime-Glo MT Cell Viability Assay in HepG2 cells - 32 hour (AID 1224877). Note: nearly all actives have a fitted effect of over 55% in size. Note: potency is the fitted concentration of half-maximal effect. Put shortly:
as §1

Experiment [18] is described as follows: A CellTox Green Cytotoxicity Assay to monitor cytotoxicity in HepG2 cells - 24 hour (AID 1224878). Note: nearly all actives have a fitted effect of over 45% in size. Put shortly: as §5
Experiment [19] is described as follows: A CellTox Green Cytotoxicity Assay to monitor cytotoxicity in HepG2 cells - 40 hour (AID 1224879). Note: nearly all actives have a fitted effect of over 40% in size. Note: potency is the fitted concentration of half-maximal effect. The procedure, abridged:
as §5

Experiment [20] can be described thus: qHTS assay to identify small molecule agonists of the hypoxia (HIF-1) signaling pathway (AID 1224846; active = well fitted activation curve with a large enough effect in the signal ratio in the repeat runs, not every such curve was filed as active; the % refers to the signal ratio). The procedure, abridged: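 Reporter induction in HRE-bla ME-180 cells is taken as agonism: cells sit 5 hrs after plating, receive compounds or DMSO only, incubate 17 hrs at 37C under 5% CO2, and are loaded with CCF4-AM for beta-lactamase FRET measurement.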
% is set by controls: 0 for no effect and ±100 for the full control effect.

Sequence of Thyrotropin receptor (Homo sapiens) (P16473 whole entry, looked up): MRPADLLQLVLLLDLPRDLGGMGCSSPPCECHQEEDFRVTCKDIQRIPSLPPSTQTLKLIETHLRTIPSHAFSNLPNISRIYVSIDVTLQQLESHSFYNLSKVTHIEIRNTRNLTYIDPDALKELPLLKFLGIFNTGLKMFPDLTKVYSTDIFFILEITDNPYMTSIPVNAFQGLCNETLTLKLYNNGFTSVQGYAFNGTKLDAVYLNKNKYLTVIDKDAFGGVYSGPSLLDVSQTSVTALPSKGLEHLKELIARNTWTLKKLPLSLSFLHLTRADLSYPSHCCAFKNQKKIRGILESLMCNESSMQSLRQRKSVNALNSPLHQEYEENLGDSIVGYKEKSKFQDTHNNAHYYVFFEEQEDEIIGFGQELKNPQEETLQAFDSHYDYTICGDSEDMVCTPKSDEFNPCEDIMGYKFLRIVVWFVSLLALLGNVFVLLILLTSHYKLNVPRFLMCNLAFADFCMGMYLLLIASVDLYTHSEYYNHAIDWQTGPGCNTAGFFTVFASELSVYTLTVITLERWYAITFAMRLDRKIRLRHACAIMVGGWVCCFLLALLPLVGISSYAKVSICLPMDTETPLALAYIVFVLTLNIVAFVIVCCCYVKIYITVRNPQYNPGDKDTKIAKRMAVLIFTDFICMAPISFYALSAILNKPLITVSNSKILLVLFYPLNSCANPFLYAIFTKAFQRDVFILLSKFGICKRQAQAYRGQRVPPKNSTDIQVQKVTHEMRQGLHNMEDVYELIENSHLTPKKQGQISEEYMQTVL

For the molecule `CC(C)[N+](C)(CCC(C(N)=O)(c1ccccc1)c1ccccc1)C(C)C`, the Potency entry in experiment [1], in experiment [2], in experiment [4], in experiment [5], in experiment [7] and in [8] was “inactive” each time. The Potency entry in experiment [11], in [12], in [15], in experiment [16], in experiment [18] and in experiment [19] was “inactive” each time. Further, the outcome in [3], in experiment [9] and in [13] was inactive. Moreover, in experiment [6], the activity change, positive = activation is 4.04% [at 42.5 µM]. In addition, the Potency in [10] was 19 µM (active); in experiment [17], 21.3 µM (active). Besides, in [14], the max response is -2.84%.
For `C/C=C/CC#N`, the Potency result in experiment [1], in experiment [2], in [4], in experiment [7], in [10] and in experiment [12] was “inactive” throughout. Moreover, the Potency entry in [16], in experiment [17], in experiment [18] and in [19] was “inactive” in each case. The call in experiment [3], in experiment [9] and in experiment [13] was inactive. Further, the Potency in experiment [11] was 56.2 µM (active). Moreover, the max response in experiment [14] was 9.52%.
As for `CCN[C@@H](C)Cc1ccccc1`, the Potency entry in experiment [1], in experiment [2], in experiment [4], in experiment [5], in [7] and in experiment [8] was “inactive” throughout. Besides, the Potency entry in experiment [10], in [11], in experiment [12], in [15], in experiment [16] and in [17] was “inactive” in each case. For the same molecule, the Potency result in [18] was “inactive”. Further, the molecule was called inactive in experiment [3], in [9] and in experiment [13]. The activity change, positive = activation in experiment [6] was 9.72%. For the same molecule, the Potency in experiment [19] is 0.154 µM (active).
`COP(=O)(O)OC`: the Potency entry in experiment [1], in experiment [2], in [4], in experiment [7], in [8] and in experiment [10] was “inactive” throughout. In addition, the Potency result in [11], in experiment [12], in experiment [15], in experiment [16], in experiment [17] and in experiment [18] was “inactive” each time. The Potency result in experiment [19] is “inactive”. Also, the outcome in [3], in experiment [9] and in [13] was inactive. For the same molecule, the max response in experiment [14] was -2.51%.
On to `NC(=O)CS(=O)C(c1ccccc1)c1ccccc1` (stereo not given), for which the Potency result in experiment [1], in experiment [2], in [4], in [5], in experiment [7] and in experiment [8] was “inactive” throughout. Moreover, the Potency entry in experiment [10], in experiment [11], in [12], in [15], in [16] and in experiment [17] was “inactive” each time. Moreover, the Potency result in [18] and in experiment [19] was “inactive” throughout. The molecule was classed as inactive in experiment [20], in experiment [9] and in experiment [13]. The activity change, positive = activation in experiment [6] is 9.38% [at 42.5 µM]. Further, in experiment [14], the max response was -4.1%.
Turning to `NCC1(CC(=O)O)CCCCC1`, the Potency entry in experiment [1], in [2], in experiment [4], in experiment [7], in experiment [8] and in [10] was “inactive” in each case. Also, the Potency result in [11], in experiment [12], in experiment [15], in [16], in experiment [17] and in experiment [18] was “inactive” in each case. In addition, the Potency entry in [19] is “inactive”. Further, the call in [3], in experiment [9] and in [13] was inactive. Besides, the max response in experiment [14] was 1.23%.
Consider `ClCCCCl`, for which the Potency result in experiment [1], in experiment [2], in experiment [4], in experiment [7], in experiment [8] and in [10] was “inactive” each time. Besides, the Potency entry in experiment [11], in [12], in [15], in experiment [16], in [17] and in [18] was “inactive” each time. For the same molecule, the Potency result in experiment [19] is “inactive”. In addition, the result in [3], in experiment [9] and in [13] was inactive. Moreover, the max response in experiment [14] was 9.81%.
With `CC(C)(N)Cc1ccccc1Cl`, the Potency entry in experiment [1], in [2], in experiment [4], in [5], in experiment [7] and in experiment [8] was “inactive” in each case. The Potency result in experiment [10], in experiment [11], in [15], in experiment [16], in [17] and in experiment [18] was “inactive” in each case. In experiment [19], the Potency entry is “inactive”. For the same molecule, the call in experiment [3], in [9] and in [13] was inactive. In addition, the activity change, positive = activation in experiment [6] is -8.42% [at 42.5 µM]. For the same molecule, the max response in [14] is 1.76%.
